Target: CaNbp2
Experiment: SPOT peptide array binding signal intensity (averaged, normalized) (arbitrary units (background-subtracted, floor 0; scale differs between SH3 domains)); higher = stronger binding of the SH3 domain to the peptide
Outline: (§1)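 Binding signal is given in arbitrary units that differ between domains and is the normalized, background-subtracted spot intensity averaged across replicates. Each GST-SH3 fusion from one of four yeast species was made in E. coli BL21(DE3), purified on glutathione Sepharose and incubated at 10 μg/ml overnight at 4°C on cellulose-bound synthetic 15-mer peptides in which cysteines were replaced by serines. Detection used anti-GST antibody, an HRP anti-mouse secondary and luminol, followed by imaging and Genespotter quantification.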

Binder | SPOT peptide array binding signal intensity
NRPAIRIPSLKKPAL | 270
HGKRRAPLLLAKLDV | 1060

Target: CaRvs167
Experiment: as above
Outline: as §1

Binder | SPOT peptide array binding signal intensity
NRPAIRIPSLKKPAL | 33.3
HGKRRAPLLLAKLDV | 7.67

Target: CaRvs167-3
Experiment: as above
Outline: as §1

Binder | SPOT peptide array binding signal intensity
NRPAIRIPSLKKPAL | 23
HGKRRAPLLLAKLDV | 17.5

Target: CaSho1
Experiment: as above
Outline: as §1

Binder | SPOT peptide array binding signal intensity
NRPAIRIPSLKKPAL | 218
HGKRRAPLLLAKLDV | 95

Target: CaSla1-D1-D2
Experiment: as above
Outline: as §1

Binder | SPOT peptide array binding signal intensity
NRPAIRIPSLKKPAL | 4.5
HGKRRAPLLLAKLDV | 122

Target: CaSla1-D3
Experiment: as above
Outline: as §1

Binder | SPOT peptide array binding signal intensity
NRPAIRIPSLKKPAL | 0.75
HGKRRAPLLLAKLDV | 8.75

Target: ScAbp1
Experiment: as above
Outline: as §1

Binder | SPOT peptide array binding signal intensity
NRPAIRIPSLKKPAL | 53.5
HGKRRAPLLLAKLDV | 50

Target: ScBbc1
Experiment: as above
Outline: as §1

Binder | SPOT peptide array binding signal intensity
NRPAIRIPSLKKPAL | 9.25
HGKRRAPLLLAKLDV | 12.2

Target: ScBem1-D1
Experiment: as above
Outline: as §1

Binder | SPOT peptide array binding signal intensity
NRPAIRIPSLKKPAL | 19
HGKRRAPLLLAKLDV | 30

Target: ScBzz1-D1
Experiment: as above
Outline: as §1

Binder | SPOT peptide array binding signal intensity
NRPAIRIPSLKKPAL | 31.5
HGKRRAPLLLAKLDV | 21.5

Target: ScBzz1-D2
Experiment: as above
Outline: as §1

Binder | SPOT peptide array binding signal intensity
NRPAIRIPSLKKPAL | 12.5
HGKRRAPLLLAKLDV | 27

Target: ScCyk3
Experiment: as above
Outline: as §1

Binder | SPOT peptide array binding signal intensity
NRPAIRIPSLKKPAL | 20
HGKRRAPLLLAKLDV | 102

Target: ScFus1
Experiment: as above
Outline: as §1

Binder | SPOT peptide array binding signal intensity
NRPAIRIPSLKKPAL | 243
HGKRRAPLLLAKLDV | 136

Target: ScHof1
Experiment: as above
Outline: as §1

Binder | SPOT peptide array binding signal intensity
NRPAIRIPSLKKPAL | ≤ 0
HGKRRAPLLLAKLDV | 0.5

Target: ScHse1
Experiment: as above
Outline: as §1

Binder | SPOT peptide array binding signal intensity
NRPAIRIPSLKKPAL | 2200
HGKRRAPLLLAKLDV | 732

Target: ScLsb1
Experiment: as above
Outline: as §1

Binder | SPOT peptide array binding signal intensity
NRPAIRIPSLKKPAL | 118
HGKRRAPLLLAKLDV | ≤ 0

Target: ScLsb2
Experiment: as above
Outline: as §1

Binder | SPOT peptide array binding signal intensity
NRPAIRIPSLKKPAL | 12.5
HGKRRAPLLLAKLDV | ≤ 0

Target: ScLsb3
Experiment: as above
Outline: as §1

Binder | SPOT peptide array binding signal intensity
NRPAIRIPSLKKPAL | 40
HGKRRAPLLLAKLDV | 16.5

Target: ScLsb4
Experiment: as above
Outline: as §1

Binder | SPOT peptide array binding signal intensity
NRPAIRIPSLKKPAL | 10
HGKRRAPLLLAKLDV | ≤ 0

Target: ScMyo3
Experiment: as above
Outline: as §1

Binder | SPOT peptide array binding signal intensity
NRPAIRIPSLKKPAL | 1
HGKRRAPLLLAKLDV | 1

Target: ScMyo5
Experiment: as above
Outline: as §1

Binder | SPOT peptide array binding signal intensity
NRPAIRIPSLKKPAL | ≤ 0
HGKRRAPLLLAKLDV | 5.5

Target: ScNbp2
Experiment: as above
Outline: as §1

Binder | SPOT peptide array binding signal intensity
NRPAIRIPSLKKPAL | 169
HGKRRAPLLLAKLDV | 210

Target: ScPex13
Experiment: as above
Outline: as §1

Binder | SPOT peptide array binding signal intensity
NRPAIRIPSLKKPAL | 23.8
HGKRRAPLLLAKLDV | ≤ 0

Target: ScRvs167
Experiment: as above
Outline: as §1

Binder | SPOT peptide array binding signal intensity
NRPAIRIPSLKKPAL | 39.8
HGKRRAPLLLAKLDV | 11.3

Target: ScSho1
Experiment: as above
Outline: as §1

Binder | SPOT peptide array binding signal intensity
NRPAIRIPSLKKPAL | 412
HGKRRAPLLLAKLDV | 186

Target: ScSla1-D1-D2
Experiment: as above
Outline: as §1

Binder | SPOT peptide array binding signal intensity
NRPAIRIPSLKKPAL | 167
HGKRRAPLLLAKLDV | 126

Target: ScSla1-D3
Experiment: as above
Outline: as §1

Binder | SPOT peptide array binding signal intensity
NRPAIRIPSLKKPAL | 4
HGKRRAPLLLAKLDV | 20.5

Target: SpAbp1-D1
Experiment: as above
Outline: as §1

Binder | SPOT peptide array binding signal intensity
NRPAIRIPSLKKPAL | 135
HGKRRAPLLLAKLDV | 55

Target: SpBbc1
Experiment: as above
Outline: as §1

Binder | SPOT peptide array binding signal intensity
NRPAIRIPSLKKPAL | 3.75
HGKRRAPLLLAKLDV | 0.5

Target: SpBzz1-D1
Experiment: as above
Outline: as §1

Binder | SPOT peptide array binding signal intensity
NRPAIRIPSLKKPAL | 92
HGKRRAPLLLAKLDV | 204

Target: SpBzz1-D2
Experiment: as above
Outline: as §1

Binder | SPOT peptide array binding signal intensity
NRPAIRIPSLKKPAL | ≤ 0
HGKRRAPLLLAKLDV | ≤ 0

Target: SpCyk3
Experiment: as above
Outline: as §1

Binder | SPOT peptide array binding signal intensity
NRPAIRIPSLKKPAL | 5
HGKRRAPLLLAKLDV | 18

Target: SpHof1
Experiment: as above
Outline: as §1

Binder | SPOT peptide array binding signal intensity
NRPAIRIPSLKKPAL | 66.5
HGKRRAPLLLAKLDV | 31.2

Target: SpHof1-2
Experiment: as above
Outline: as §1

Binder | SPOT peptide array binding signal intensity
NRPAIRIPSLKKPAL | 1.5
HGKRRAPLLLAKLDV | 4.25

Target: SpHof1-3
Experiment: as above
Outline: as §1

Binder | SPOT peptide array binding signal intensity
NRPAIRIPSLKKPAL | 850
HGKRRAPLLLAKLDV | 242

Target: SpHse1
Experiment: as above
Outline: as §1

Binder | SPOT peptide array binding signal intensity
NRPAIRIPSLKKPAL | 664
HGKRRAPLLLAKLDV | 235

Target: SpLsb1
Experiment: as above
Outline: as §1

Binder | SPOT peptide array binding signal intensity
NRPAIRIPSLKKPAL | 43.5
HGKRRAPLLLAKLDV | ≤ 0

Target: SpLsb4
Experiment: as above
Outline: as §1

Binder | SPOT peptide array binding signal intensity
NRPAIRIPSLKKPAL | 27.5
HGKRRAPLLLAKLDV | 21.5

Target: SpMyo1
Experiment: as above
Outline: as §1

Binder | SPOT peptide array binding signal intensity
NRPAIRIPSLKKPAL | ≤ 0
HGKRRAPLLLAKLDV | 2

Target: SpNbp2
Experiment: as above
Outline: as §1

Binder | SPOT peptide array binding signal intensity
NRPAIRIPSLKKPAL | 104
HGKRRAPLLLAKLDV | 63.5

Target: SpPex13
Experiment: as above
Outline: as §1

Binder | SPOT peptide array binding signal intensity
NRPAIRIPSLKKPAL | 3
HGKRRAPLLLAKLDV | 10

Target: SpRvs167
Experiment: as above
Outline: as §1

Binder | SPOT peptide array binding signal intensity
NRPAIRIPSLKKPAL | 13.3
HGKRRAPLLLAKLDV | ≤ 0

Target: SpSla1-D1-D2
Experiment: as above
Outline: as §1

Binder | SPOT peptide array binding signal intensity
NRPAIRIPSLKKPAL | ≤ 0
HGKRRAPLLLAKLDV | ≤ 0

Target: SpSla1-D3
Experiment: as above
Outline: as §1

Binder | SPOT peptide array binding signal intensity
NRPAIRIPSLKKPAL | ≤ 0
HGKRRAPLLLAKLDV | 2

Target: AgAbp1
Experiment: as above
Outline: as §1

Binder | SPOT peptide array binding signal intensity
HGKRRAPLLLAKLDV | 19

Target: AgBbc1
Experiment: as above
Outline: as §1

Binder | SPOT peptide array binding signal intensity
HGKRRAPLLLAKLDV | 2

Target: AgBem1-D1
Experiment: as above
Outline: as §1

Binder | SPOT peptide array binding signal intensity
HGKRRAPLLLAKLDV | 26

Target: AgBzz1-D1
Experiment: as above
Outline: as §1

Binder | SPOT peptide array binding signal intensity
HGKRRAPLLLAKLDV | 82

Target: AgBzz1-D2
Experiment: as above
Outline: as §1

Binder | SPOT peptide array binding signal intensity
HGKRRAPLLLAKLDV | 34.5

Target: AgCyk3
Experiment: as above
Outline: as §1

Binder | SPOT peptide array binding signal intensity
HGKRRAPLLLAKLDV | 7

Target: AgFus1
Experiment: as above
Outline: as §1

Binder | SPOT peptide array binding signal intensity
HGKRRAPLLLAKLDV | 93

Target: AgHof1
Experiment: as above
Outline: as §1

Binder | SPOT peptide array binding signal intensity
HGKRRAPLLLAKLDV | 13.5

Target: AgHse1
Experiment: as above
Outline: as §1

Binder | SPOT peptide array binding signal intensity
HGKRRAPLLLAKLDV | 145

Target: AgLsb1
Experiment: as above
Outline: as §1

Binder | SPOT peptide array binding signal intensity
HGKRRAPLLLAKLDV | ≤ 0

Target: AgLsb4
Experiment: as above
Outline: as §1

Binder | SPOT peptide array binding signal intensity
HGKRRAPLLLAKLDV | 29.5

Target: AgMyo5
Experiment: as above
Outline: as §1

Binder | SPOT peptide array binding signal intensity
HGKRRAPLLLAKLDV | 3

Target: AgNbp2
Experiment: as above
Outline: as §1

Binder | SPOT peptide array binding signal intensity
HGKRRAPLLLAKLDV | 58

Target: AgRvs167
Experiment: as above
Outline: as §1

Binder | SPOT peptide array binding signal intensity
HGKRRAPLLLAKLDV | 6.67

Target: AgSho1
Experiment: as above
Outline: as §1

Binder | SPOT peptide array binding signal intensity
HGKRRAPLLLAKLDV | 6

Target: AgSla1-D1-D2
Experiment: as above
Outline: as §1

Binder | SPOT peptide array binding signal intensity
HGKRRAPLLLAKLDV | 94.5

Target: AgSla1-D3
Experiment: as above
Outline: as §1

Binder | SPOT peptide array binding signal intensity
HGKRRAPLLLAKLDV | 20

Target: CaAbp1-D1
Experiment: as above
Outline: as §1

Binder | SPOT peptide array binding signal intensity
HGKRRAPLLLAKLDV | 499

Target: CaAbp1-D2
Experiment: as above
Outline: as §1

Binder | SPOT peptide array binding signal intensity
HGKRRAPLLLAKLDV | 238

Target: CaBbc1
Experiment: as above
Outline: as §1

Binder | SPOT peptide array binding signal intensity
HGKRRAPLLLAKLDV | 57.8

Target: CaBem1-D1
Experiment: as above
Outline: as §1

Binder | SPOT peptide array binding signal intensity
HGKRRAPLLLAKLDV | 44

Target: CaBzz1-D1
Experiment: as above
Outline: as §1

Binder | SPOT peptide array binding signal intensity
HGKRRAPLLLAKLDV | 94

Target: CaBzz1-D2
Experiment: as above
Outline: as §1

Binder | SPOT peptide array binding signal intensity
HGKRRAPLLLAKLDV | 51.8

Target: CaCyk3
Experiment: as above
Outline: as §1

Binder | SPOT peptide array binding signal intensity
HGKRRAPLLLAKLDV | 37

Target: CaFus1
Experiment: as above
Outline: as §1

Binder | SPOT peptide array binding signal intensity
HGKRRAPLLLAKLDV | 312

Target: CaHof1
Experiment: as above
Outline: as §1

Binder | SPOT peptide array binding signal intensity
HGKRRAPLLLAKLDV | ≤ 0

Target: CaHse1
Experiment: as above
Outline: as §1

Binder | SPOT peptide array binding signal intensity
HGKRRAPLLLAKLDV | 7.75

Target: CaLsb1
Experiment: as above
Outline: as §1

Binder | SPOT peptide array binding signal intensity
HGKRRAPLLLAKLDV | 0.25

Target: CaLsb4
Experiment: as above
Outline: as §1

Binder | SPOT peptide array binding signal intensity
HGKRRAPLLLAKLDV | 26

Target: CaMyo5
Experiment: as above
Outline: as §1

Binder | SPOT peptide array binding signal intensity
HGKRRAPLLLAKLDV | 4

From the supplement of paper PMC4466140
